Many of the other results were omitted from the sample, so hits are more common in it than they were.
LASV entry inh – qHTS for Inhibitors of binding or entry into cells for Lassa Virus; Potency, µM (highest dose often 37.9 µM), usual class: inhibitors; 300,000 compounds, 1.2% hits; AID 540256, 2011; Lassa virus pseudotype entry inhibition, cell reporter; calls by dose curve; tested in HEK293 cells; further: nearly all actives have a fitted effect of over 50% in size
Vaccinia mCherry – qHTS for Stage-Specific Inhibitors of Vaccinia Orthopoxvirus: mCherry Reporter Primary qHTS | Vaccinia virus mCherry reporter infection, fluorescence | Potency, µM (doses to about 36.5 µM), most hits filed as inhibitors | 310,000 compounds, 0.63% hits | AID 720579, 2013; calls by dose curve; tested in A549 cells; further: nearly all actives have a fitted effect of over 35% in size
Marburg entry inh – qHTS for inhibitors of binding or entry into cells for Marburg Virus. Marburg virus pseudotyped entry inhibition, cell reporter. Potency, µM (series often up to 37.8 µM), actives largely listed as inhibitors. 300,000 compounds, 1.8% hits; calls by dose curve; tested in HEK293 cells
Shiga inhibitor – A qHTS for Small Molecule Inhibitors of Shiga Toxin. Vero cells, Shiga toxin protein synthesis inhibition reporter. inhibition, % at 38.7 µM. 290,000 compounds, 9.2% hits. AID 2315, 2010; in the data active means inhibition mostly above about 28%, no sharp cut-off; inactive means mostly below about 43%
VACV Venus inh – qHTS for Stage-Specific Inhibitors of Vaccinia Orthopoxvirus: Venus Reporter Primary qHTS | Vaccinia virus Venus reporter expression, fluorescence | Potency, µM (titrated, usually from 36.5 µM), usual class: inhibitors | 330,000 compounds, 0.46% hits | AID 720580, 2013; calls by dose curve; tested in A549 cells; further: nearly all actives have a fitted effect of over 30% in size
CHX counter-1 – Cycloheximide Counterscreen for Small Molecule Inhibitors of Shiga Toxin; cell reporter, cycloheximide protein synthesis inhibition counterscreen; max response, %; 300,000 compounds, 12% hits; AID 2314, 2010; in the data active means max response mostly above about 13%, no sharp cut-off; inactive means mostly below about 14%; further: read at 38.3 µM for the half of the compounds with a filed dose
CHX counter-2 – Cycloheximide Counterscreen for Small Molecule Inhibitors of Shiga Toxin (Confirmatory); Cycloheximide counterscreen, protein synthesis reporter, Shiga toxin assay; 510 compounds, 3% hits; shares compounds with Shiga inhibitor; Potency, µM (highest dose often 38.3 µM), hits mostly activators; calls by dose curve
Large screens that a line does not name were inactive (follow-up assays come after a bar, where shown).

O=C(Cn1nc(C(=O)O)c2ccccc2c1=O)Nc1nc(-c2ccccc2)cs1	Shiga inhibitor 40 (no result: LASV entry inh, Vaccinia mCherry, Marburg entry inh, VACV Venus inh) | CHX counter-2 inconclusive
N#Cc1cc2c(nc1SCC(=O)Nc1cc(Cl)ccc1Cl)C1CCN2CC1	LASV entry inh inconclusive, Shiga inhibitor 48 (no result: Vaccinia mCherry, VACV Venus inh) | CHX counter-2 inconclusive
Nc1c2c(nc3sc4c(c13)CCCC4)CCCCCC2	none (no result: Vaccinia mCherry, VACV Venus inh)
O=C(c1ccccn1)c1ccc2ccccc2n1	Shiga inhibitor 56 | CHX counter-2 inactive
O=C(CSc1n[nH]c(-c2ccccc2Cl)n1)N1CCN(c2ccc(F)cc2)CC1	none (no result: Marburg entry inh, Shiga inhibitor, CHX counter-1)
COc1ccc(NC(=O)c2cc(C)on2)cc1OC	Shiga inhibitor 28 | CHX counter-2 inactive
COc1ccc(C(=O)Nc2cccc3nc(C)ccc23)cc1OC	Shiga inhibitor 24 | CHX counter-2 inactive
COc1ccccc1Nc1cc(C(=O)N2CCc3ccccc3C2)c2ccccc2n1	Shiga inhibitor 30 (no result: LASV entry inh, Vaccinia mCherry, Marburg entry inh, VACV Venus inh) | CHX counter-2 inactive
CC1(C)Oc2ccc3ccc(=O)oc3c2C[C@H]1O[C@@H]1O[C@H](CO)[C@@H](O)[C@H](O)[C@H]1O	none (no result: LASV entry inh, Marburg entry inh, Shiga inhibitor, CHX counter-1)
O=C(NC1CCCC1)c1cc(Cl)ccc1[N+](=O)[O-]	Marburg entry inh inconclusive, Shiga inhibitor 27 | CHX counter-2 inactive
CN1CCN(Cc2ccc(N)cc2)CC1	Shiga inhibitor 27 (no result: LASV entry inh, Vaccinia mCherry, Marburg entry inh, VACV Venus inh) | CHX counter-2 inactive
Cc1ccc(-c2nc3ccccc3c(=O)n2-c2ccncc2)cc1	none
COc1ccc(OC)c(Nc2ncnc3c2cnn3-c2ccc(C)cc2)c1	LASV entry inh inconclusive (no result: Marburg entry inh, Shiga inhibitor, CHX counter-1)
CCOC(=O)c1[nH]c2ccc(OC)cc2c1NC(=O)C(C)N1CCC2(CC1)OCCO2 (centres undefined)	Shiga inhibitor 49 (no result: LASV entry inh, Vaccinia mCherry, VACV Venus inh) | CHX counter-2 inactive
O=C(NC1CCCCCC1)C1CCN(c2nc3ccccc3o2)CC1	none (no result: LASV entry inh, Vaccinia mCherry, VACV Venus inh)
C=CCCCCc1nc2ccccc2c(=O)n1N	none
Cc1ccc(C)c(SCC(=O)Nc2oc(C)c3c(C)n[nH]c(=O)c23)c1	none (no result: Shiga inhibitor, CHX counter-1)
OC1CCCN(CC(O)COC(c2ccccc2)c2ccccc2)C1 (centres undefined)	none
CCCn1nnc(NC(=O)C(c2ccccc2)c2ccccc2)n1	none (no result: Vaccinia mCherry, VACV Venus inh)
COc1ccc(NC(=O)c2c(Cl)n(C)c3ccccc23)cc1	Marburg entry inh inconclusive, Shiga inhibitor 40, VACV Venus inh inconclusive (no result: Vaccinia mCherry) | CHX counter-2 13µM
C/C(=N\NC1=NCCN1)c1ccc(Cl)cc1	LASV entry inh inconclusive, Marburg entry inh inconclusive
COc1ccc(S(=O)(=O)Nc2c(C(=O)O)[nH]c3ccccc23)cc1OC	Shiga inhibitor 30 | CHX counter-2 inactive
Cc1ccc(NC(=O)c2c(C(F)(F)F)nn(C)c2Cl)cc1C	Shiga inhibitor 29 (no result: Vaccinia mCherry, VACV Venus inh) | CHX counter-2 inactive
N=c1c(S(=O)(=O)c2ccc(Cl)cc2)cc2c(=O)n3ccccc3nc2n1C1CCCCC1	Shiga inhibitor active | CHX counter-2 inactive
O=C(c1ccc([N+](=O)[O-])cc1)N1CCc2ccccc2C1	Shiga inhibitor 26 | CHX counter-2 inactive
CCN1CCN(Cc2nnc(-c3ccc(C)cc3)o2)CC1	Shiga inhibitor 43 (no result: LASV entry inh, Vaccinia mCherry, Marburg entry inh, VACV Venus inh) | CHX counter-2 inactive
Cc1ccc(Cl)cc1N1CCN(C(=O)C2CCN(S(=O)(=O)c3ccc4c(c3)oc(=O)n4C)CC2)CC1	VACV Venus inh inconclusive (no result: Marburg entry inh, Shiga inhibitor, CHX counter-1)
O=C(COC(=O)/C=C/c1cccs1)Nc1nc(-c2ccccc2)cs1	Marburg entry inh inconclusive, Shiga inhibitor 46 | CHX counter-2 inactive
Cc1cc(C(=O)COC(=O)c2cccn2C)c(C)n1Cc1ccco1	Shiga inhibitor 50 (no result: LASV entry inh, Marburg entry inh) | CHX counter-2 0.71µM
Cc1sc2ccccc2[n+]1CCc1ccccc1	none (no result: LASV entry inh, Marburg entry inh, Shiga inhibitor, CHX counter-1)
COc1ccc(N(C(=O)c2csnn2)C(C(=O)NC2CCCC2)c2cccs2)cc1 (centres undefined)	Shiga inhibitor 56 | CHX counter-2 inactive

Screening data as filed in PubChem.
